PubChem BioAssay (NCI)
About 83,000 compounds went through this panel and 20% of them were active in at least one assay; those are over-represented in the sample as a whole.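 Testing used 96-well plates and a 48-hour single-concentration exposure. Example: -40 means 40% of the starting cells died.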 A number with no mark means an inactive call. Calls of active or inactive are those of the source. The calls were made as follows: active = growth percent below 10; inactive = the rest.

Legend:
Assay in all cases: NCI-60 one-dose screen, 48 h (100 = growth as untreated, 0 = no growth, -100 = all killed)
Conditions in all cases: 10 µM unless noted
SR leukemia = test system: SR leukemia
RPMI-8226 leukemia = test system: RPMI-8226 leukemia
OVCAR-8 ovarian = test system: OVCAR-8 ovarian
OVCAR-5 ovarian = test system: OVCAR-5 ovarian
OVCAR-4 ovarian = test system: OVCAR-4 ovarian
SK-OV-3 ovarian = test system: SK-OV-3 ovarian
IGROV1 ovarian = test system: IGROV1 ovarian
OVCAR-3 ovarian = test system: OVCAR-3 ovarian
HS 578T breast = test system: HS 578T breast
NCI/ADR-RES ovarian = test system: NCI/ADR-RES ovarian

Oc1ccc(Cl)c(Nc2ncnc3c2cnn3CC(Cl)c2ccc(Br)cc2)c1 (stereo not given)
growth (SR leukemia): 55.3%
growth (RPMI-8226 leukemia): 52.3%
growth (OVCAR-8 ovarian): 54.9%
growth (OVCAR-5 ovarian): 49.6%
growth (OVCAR-4 ovarian): 57.8%
growth (SK-OV-3 ovarian): 49.2%
growth (IGROV1 ovarian): -2.62% (active)
growth (OVCAR-3 ovarian): 32.3%
growth (HS 578T breast): -17.7% (active)
growth (NCI/ADR-RES ovarian): 48%

COc1cc(CNC(=O)C[C@H](C)CCC=C(C)C)ccc1OCc1cn(-c2ccc(Cl)cc2Cl)nn1
growth (SR leukemia): 79.8%
growth (RPMI-8226 leukemia): 90.7%
growth (OVCAR-8 ovarian): 29.3%
growth (OVCAR-5 ovarian): 91.7%
growth (OVCAR-4 ovarian): 49.7%
growth (SK-OV-3 ovarian): 26.1%
growth (IGROV1 ovarian): 72.3%
growth (OVCAR-3 ovarian): 101%
growth (HS 578T breast): 48.4%
growth (NCI/ADR-RES ovarian): 32.9%

COc1c(F)ccc(C(=O)Nc2ccc3nc(NC(=O)C4CCCN(S(=O)(=O)c5ccc(C(C)(C)C)cc5)C4)sc3c2)c1F (stereo not given)
growth (SR leukemia): 17.3%
growth (RPMI-8226 leukemia): 44.3%
growth (OVCAR-8 ovarian): 84.9%
growth (OVCAR-5 ovarian): 81.3%
growth (OVCAR-4 ovarian): 54%
growth (SK-OV-3 ovarian): 80.8%
growth (IGROV1 ovarian): 55.5%
growth (OVCAR-3 ovarian): 83.9%
growth (HS 578T breast): 58.2%
growth (NCI/ADR-RES ovarian): 67.6%

COc1ccc2[nH]cc(-c3cc4nc(-c5cn(C)c6ncccc56)cc(N)n4n3)c2c1
growth (SR leukemia): -9.65% (active)
growth (RPMI-8226 leukemia): -33.4% (active)
growth (OVCAR-8 ovarian): -40.6% (active)
growth (OVCAR-5 ovarian): -17.6% (active)
growth (OVCAR-4 ovarian): -26.4% (active)
growth (SK-OV-3 ovarian): 103%
growth (IGROV1 ovarian): -62.5% (active)
growth (OVCAR-3 ovarian): -57.6% (active)
growth (HS 578T breast): -10.3% (active)
growth (NCI/ADR-RES ovarian): -15.6% (active)

N#CC1=C(c2ccco2)Nc2c(c(-c3ccccc3)nn2-c2ccccc2)C12C(=O)Nc1ccc(Cl)cc12 (stereo not given)
growth (SR leukemia): -2.37% (active)
growth (RPMI-8226 leukemia): 49.8%
growth (OVCAR-8 ovarian): -29.1% (active)
growth (OVCAR-5 ovarian): 53.5%
growth (OVCAR-4 ovarian): 9.94% (active)
growth (SK-OV-3 ovarian): 55.3%
growth (IGROV1 ovarian): 39.2%
growth (OVCAR-3 ovarian): -27.2% (active)
growth (HS 578T breast): -22.9% (active)
growth (NCI/ADR-RES ovarian): -3.42% (active)

O=c1[nH]c2ccccc2cc1COc1ccc(Nc2nccc(-c3ccc(Cl)cc3)n2)cc1
growth (SR leukemia): 103%
growth (RPMI-8226 leukemia): 108%
growth (OVCAR-8 ovarian): 102%
growth (OVCAR-5 ovarian): 106%
growth (OVCAR-4 ovarian): 95.6%
growth (SK-OV-3 ovarian): 94.5%
growth (IGROV1 ovarian): 102%
growth (OVCAR-3 ovarian): 138%
growth (HS 578T breast): 85.7%
growth (NCI/ADR-RES ovarian): 101%

COc1ccc2[nH]c(=O)c(CSc3ccccc3Nc3nccc(-c4ccc(C(F)(F)F)cc4)n3)cc2c1
growth (SR leukemia): -16.8% (active)
growth (RPMI-8226 leukemia): 4.65% (active)
growth (OVCAR-8 ovarian): 32.4%
growth (OVCAR-5 ovarian): 75.9%
growth (OVCAR-4 ovarian): 39.2%
growth (SK-OV-3 ovarian): 81.7%
growth (IGROV1 ovarian): 59.8%
growth (OVCAR-3 ovarian): 22.1%
growth (HS 578T breast): 42.5%
growth (NCI/ADR-RES ovarian): 10.5%

O=C(CSc1nc2ccccc2c(=O)[nH]1)NNC(=O)c1ccccc1Cl
growth (SR leukemia): 113%
growth (RPMI-8226 leukemia): 108%
growth (OVCAR-8 ovarian): 100%
growth (OVCAR-5 ovarian): 129%
growth (OVCAR-4 ovarian): 99.6%
growth (SK-OV-3 ovarian): 103%
growth (IGROV1 ovarian): 128%
growth (OVCAR-3 ovarian): 118%
growth (HS 578T breast): 97.1%
growth (NCI/ADR-RES ovarian): 123%

Nc1cc(-c2c[nH]c3ccc(Br)cc23)nc2cc(-c3c[nH]c4ccccc34)nn12
growth (SR leukemia): 7.93% (active)
growth (RPMI-8226 leukemia): 0.137% (active)
growth (OVCAR-8 ovarian): -54.1% (active)
growth (OVCAR-5 ovarian): -72.7% (active)
growth (OVCAR-4 ovarian): -5.21% (active)
growth (SK-OV-3 ovarian): -43.6% (active)
growth (IGROV1 ovarian): -77.1% (active)
growth (OVCAR-3 ovarian): -34% (active)
growth (HS 578T breast): -12.4% (active)
growth (NCI/ADR-RES ovarian): -17.9% (active)

O=C(Nc1ccc(F)cc1)Nc1nc2ccc([N+](=O)[O-])cc2s1
growth (SR leukemia): 12.9%
growth (RPMI-8226 leukemia): -23.5% (active)
growth (OVCAR-8 ovarian): 11.4%
growth (OVCAR-5 ovarian): 24%
growth (OVCAR-4 ovarian): 16.4%
growth (SK-OV-3 ovarian): -5.21% (active)
growth (IGROV1 ovarian): 27.1%
growth (OVCAR-3 ovarian): 22.6%
growth (HS 578T breast): -8.39% (active)
growth (NCI/ADR-RES ovarian): 6.37% (active)

Cc1cccc(NCC(=O)N2CCN(c3ncnc4c3cnn4-c3ccccc3)CC2)c1
growth (SR leukemia): 22.7%
growth (RPMI-8226 leukemia): 75.7%
growth (OVCAR-8 ovarian): 65.2%
growth (OVCAR-5 ovarian): 83.8%
growth (OVCAR-4 ovarian): 51.6%
growth (SK-OV-3 ovarian): 67.1%
growth (IGROV1 ovarian): 59.4%
growth (OVCAR-3 ovarian): 94%
growth (HS 578T breast): 60.4%
growth (NCI/ADR-RES ovarian): 60.6%

COc1ccccc1Nc1nnc(-c2c[nH]c3ccccc23)o1
growth (SR leukemia): 1.74% (active)
growth (RPMI-8226 leukemia): -12.4% (active)
growth (OVCAR-8 ovarian): 11.8%
growth (OVCAR-5 ovarian): 32.1%
growth (OVCAR-4 ovarian): 64.3%
growth (SK-OV-3 ovarian): 15.4%
growth (IGROV1 ovarian): 16.8%
growth (OVCAR-3 ovarian): 12.9%
growth (HS 578T breast): 9.82% (active)
growth (NCI/ADR-RES ovarian): -35.9% (active)

COc1ccc(-c2nnc3c(/C=C/c4ccc(Br)cc4)nc4ccccc4n23)cc1
growth (SR leukemia): -19.4% (active)
growth (RPMI-8226 leukemia): 21.2%
growth (OVCAR-8 ovarian): 46.1%
growth (OVCAR-5 ovarian): 79.7%
growth (OVCAR-4 ovarian): 52.9%
growth (SK-OV-3 ovarian): 112%
growth (IGROV1 ovarian): 47.8%
growth (OVCAR-3 ovarian): 15.1%
growth (HS 578T breast): 81.6%
growth (NCI/ADR-RES ovarian): 67.5%

CN1CCN(C(=O)CCN(C(=O)Oc2cc3c(c4ccccc24)[C@H](CCl)CN3C(=O)c2cc3cc(OCCCN4CCC4)ccc3[nH]2)[C@H]2CCSSC2)CC1
growth (SR leukemia): -17.2% (active)
growth (RPMI-8226 leukemia): -39.8% (active)
growth (OVCAR-8 ovarian): -64.4% (active)
growth (OVCAR-5 ovarian): -88.8% (active)
growth (OVCAR-4 ovarian): -30.2% (active)
growth (SK-OV-3 ovarian): -12.4% (active)
growth (IGROV1 ovarian): -51.5% (active)
growth (OVCAR-3 ovarian): -71.7% (active)
growth (HS 578T breast): -9.25% (active)
growth (NCI/ADR-RES ovarian): -46.7% (active)
